# Bioassay records: PubChem, National Center for Advancing Translational Sciences (NCATS)
# HCV inhibitor: qHTS Assay for Inhibitors of Hepatitis C Virus (HCV); 340,000 compounds, 3.4% hits; Potency, µM (series often up to 41.8 µM), inactives show at the highest dose activity change, negative = inhibition, hits mostly inhibitors; Huh7.5.1 HCVcc-Cre infection, luciferase reporter, 44 h; AID 651820, 2012
#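 Whole-lifecycle infectious HCVcc-Cre system; cells 1,000/well, compound then virus (~0.5 moi) added 4 h after plating, 44 h culture. Luciferase read 15 sec following 15 min substrate incubation, room temp.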
# Pf growth 96h: Primary qHTS for delayed death inhibitors of the malarial parasite plastid, 96 hour incubation; Potency, µM (titrated, usually from 28.7 µM), inactives show at the highest dose activity change, negative = inhibition, usual class: inhibitors; P. falciparum luciferase reporter growth, 96 h; 320,000 compounds, 6.9% hits; AID 504834, 2011
#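 Delayed-death screen, second-generation endpoint: infected erythrocytes, 2% hematocrit, 0.05% parasitemia final; 96 hours at 37 C, 5% CO2; luciferase detection reagent; luminescence decrease equals reduced growth.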
# AmpC inh detg: qHTS Inhibitors of AmpC Beta-Lactamase (assay with detergent); AmpC hydrolysis of nitrocefin, absorbance 480 nm, 0.01% Triton; Potency, µM (titrated, usually from 114 µM), for inactives: top-dose activity change, negative = inhibition, usual class: inhibitors; 370,000 compounds, 0.041% hits; AID 485294, 2010;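 further: 0% = no-compound wells and -100% = no-enzyme wells; nearly all actives have a fitted effect of over 25% in size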
# Target sequence (P00811 whole entry, looked up): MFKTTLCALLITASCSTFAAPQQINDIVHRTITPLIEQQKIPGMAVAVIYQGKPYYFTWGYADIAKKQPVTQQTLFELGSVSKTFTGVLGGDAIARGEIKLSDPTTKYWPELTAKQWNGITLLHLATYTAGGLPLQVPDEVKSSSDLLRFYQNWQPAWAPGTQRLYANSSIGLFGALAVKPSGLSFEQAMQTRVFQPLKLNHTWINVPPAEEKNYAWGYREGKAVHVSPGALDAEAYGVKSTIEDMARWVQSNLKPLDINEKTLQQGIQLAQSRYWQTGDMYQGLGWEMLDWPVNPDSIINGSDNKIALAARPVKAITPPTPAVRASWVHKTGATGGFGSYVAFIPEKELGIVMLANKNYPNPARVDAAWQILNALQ
#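 20 mM phosphate pH 7.0 + 0.01% (detergent screen) or 0.0001% Triton X-100; 5.3 nM AmpC reagent; cpd preinc 15 min RT; nitrocefin (800 uM stock) to start; A480 q20 s × 4 min; Activity was normalised to no-enzyme and no-compound control wells.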
# AMA1 RON2 block: qHTS for Inhibitors of AMA1-RON; Towards Development of Antimalarial Drug Lead: Primary Screen; Potency, µM (top dose mostly 58.2 µM), for inactives: top-dose activity change, negative = inhibition, actives largely listed as inhibitors; 360,000 compounds, 0.2% hits; AlphaScreen AMA1-biotinylated RON2 peptide binding;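 further: 0% = vehicle wells and -100% = peptide control; nearly all actives have a fitted effect of over 45% in size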
#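 AMA1 (3D7) with his tag at 25 nM final met compounds first, then biotinylated RON2 peptide at 25 nM; detection used donor plus acceptor beads, 10 µg/mL apiece, read by AlphaScreen after 30 min at room temperature.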
# AmpC no deterg: qHTS Inhibitors of AmpC Beta-Lactamase (assay without detergent) | Potency, µM (highest dose often 57.1 µM), for inactives: at the top dose activity change, negative = inhibition, most hits filed as inhibitors | AmpC nitrocefin hydrolysis, absorbance 480 nm, 0.0001% Triton | 330,000 compounds, 0.52% hits | P00811;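 further: plate controls were no compound for no effect and no enzyme for full effect; nearly all actives have a fitted effect of over 20% in size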
#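 AmpC (5.3 nM in the dispensed reagent) in 20 mM phosphate pH 7.0 with 0.01% (detergent screen) or 0.0001% Triton X-100 was preincubated with compounds for 15 min at room temperature. Nitrocefin was then added from an 800 uM solution, and hydrolysis was followed at 480 nm.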
# Pf growth 48h: Primary qHTS for delayed death inhibitors of the malarial parasite plastid, 48 hour incubation; P. falciparum luciferase growth in erythrocytes, 48 h; Potency, µM (doses to about 28.7 µM), without a hit: top-dose activity change, negative = inhibition, hits mostly inhibitors; 310,000 compounds, 5.9% hits; AID 504832, 2011
#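 Cell-based growth assay: transgenic P. falciparum expressing firefly luciferase, cultured in red cells within RPMI 1640 containing 0.5% w/v Albumax, 24 mM bicarbonate and gentamycin. A drop in luciferase activity indicates inhibition.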
# An asterisk follows results filed as active; ? = inconclusive; . = no result given. A selection: hits, their analogues and other compounds. The true share with any hit is near 11%. The call rests on the fitted dose curve; in most records, active means well fitted curve in the direction sought with a large enough effect; inconclusive means small, poorly fitted or top-dose-only effect, or another doubt; inactive means no such curve, though single readings can be large; an effect the other way counts as inactive or inconclusive. Unless noted, on the % scale 0 is the no-effect control and ±100 the full control effect; potency means the concentration at half of the fitted maximal effect.
SMILES,HCV inhibitor,Pf growth 96h,AmpC inh detg,AMA1 RON2 block,AmpC no deterg,Pf growth 48h
COC(=O)C1=C(c2cccc(OCc3ccccc3)c2)C[C@@H]2CC[C@H]1N2C(=O)NCc1ccc(C(F)(F)F)cc1,10µM*,5.2µM*,10%,6%,-19%,13µM*
CC(=O)c1sc2c(c1C)c(=O)n(-c1ccc(Cl)cc1)c(=O)n2Cc1ccc(Cl)cc1,.,.,7%,.,.,.
COC(=O)c1cccnc1N1CCN(c2ccccc2F)CC1,8%,-3%,4%,25%,0.16µM*,?
COc1ccc(C(=O)NCC(c2cccs2)S(=O)(=O)c2cccs2)cc1 (centres undefined),.,.,-1%,.,.,.
CCOC(=O)c1c(CN2CCN(C)CC2)oc2ccc(O)cc12,8%,?,-11%,-2%,-19%,-28%
CN1CCN(c2ccccc2NC(=O)c2ccc(OCc3ccccc3)cc2)CC1,11µM*,13µM*,3%,-6%,103%,7.4µM*
CC(C)(C)OC(=O)N1CCC(c2c(C(=O)NCCc3ccccc3)cnn2-c2ccc(F)cc2)CC1,.,.,-5%,.,.,.
O=C(Nc1ccc(N2CCOCC2)c(Cl)c1)c1ccc2c(c1)OCCO2,11µM*,-5%,-15%,6%,-4%,?
COc1ccc(-c2nn(-c3ccc(C)c(Cl)c3)c3c2cnc2cc(OC)c(OC)cc23)cc1,.,.,7%,.,.,.
Cc1ccc(C)c(CN2C(=O)C3CCCN3c3ccc(S(=O)(=O)N4CCOCC4)cc32)c1 (centres undefined),.,?,-2%,.,10%,1µM*
COc1ccc(/C=N/c2oc(C)c(C)c2C#N)c(OC)c1,1%,12µM*,7%,14%,-11%,-9%
O=S(=O)(NCc1ccccn1)c1ccc(Cl)c(C(F)(F)F)c1,7%,13%,8%,24%,-11%,228%
CC(=O)C(=Nc1ccccc1Cl)NNc1ccc(Cl)cc1,?,4.7µM*,-4%,20µM*,-27%,12µM*
CC(=O)NC(c1cccc([N+](=O)[O-])c1)c1ccc2cccnc2c1O (centres undefined),1.8µM*,346%,0%,-86%,17%,-62%
Oc1c(C(c2ccccc2)N2CCN(Cc3ccccc3)CC2)sc2nc(-c3ccco3)nn12 (centres undefined),.,.,-5%,.,.,.
CC(C)N(Cc1ccccc1)C(=O)/C=C/c1ccccc1[N+](=O)[O-],?,-4%,-7%,?,-14%,10µM*
CCCSc1nnc(NC(=O)Cc2coc3cc(C)ccc23)s1,.,.,14%,.,.,.
CCC(C)NC(=O)COc1ccc(S(=O)(=O)N2CCOCC2)cc1 (centres undefined),0%,37%,?,-2%,-5%,-9%
COc1ccc(N2CC(C(=O)Nc3nnc(SCC(=O)NC4CCCC4)s3)CC2=O)cc1 (centres undefined),0%,6.6µM*,-2%,-5%,-4%,-12%
Cc1cccc(N2CCN(C3=NC(=O)C(=C4CCCCC4)S3)CC2)c1,?,34%,?,9%,-9%,10µM*
Cc1cccc(N2C(=O)CS(=O)(=O)C23C(=O)N(Cc2c(F)cccc2Cl)c2ccccc23)c1 (centres undefined),.,.,24%,.,.,.
COCCNc1c2c(nc3c(-c4ccccc4)c(C)nn13)CCCC2,?,9%,-13%,34%,49%,?
O=Cc1cn(Cc2ccc(F)cc2)c2ccccc12,26%,-25%,?,6%,-34%,30%
CC1CC(=O)N(CC(=O)Nc2ccc(F)cc2F)c2ccccc2S1 (centres undefined),.,.,-1%,.,.,.
CCCn1nc(C(=O)Nc2cc(S(=O)(=O)Nc3ccc(OC)cc3)ccc2O)c2ccccc2c1=O,-8%,.,.,33%,1.6µM*,.
SMILES,HCV inhibitor,Pf growth 96h,AmpC inh detg,AMA1 RON2 block,AmpC no deterg,Pf growth 48h
O=c1n(Cc2ccccc2Cl)c2ccccc2c2nc(-c3ccccc3)nn12,.,.,9%,.,.,.
COCC(=O)N1CCCC(CNS(=O)(=O)c2ccc(OC)cc2)C1 (centres undefined),-5%,10µM*,2%,4%,-2%,0%
Cn1c(=O)c2c(nc(N3CCOCC3)n2Cc2ccccc2F)n(C)c1=O,.,.,5%,.,.,.
CCOC(=O)CC1CCCCN1C(=O)CCCn1nnnc1CN1CCOCC1 (centres undefined),12%,31%,2%,-11%,-4%,7%
CCOc1ccc(-c2cc3c(=O)n(Cc4nc(-c5ccc(OC)cc5OC)oc4C)ccn3n2)cc1Cl,.,.,5%,.,.,.
COCCN(C(=S)Nc1ccc(OC)cc1)C1CCN(C(C)=O)CC1,4%,1%,-12%,7%,-23%,-17%
COc1ccc(Nc2nc(OC)nc(N3CCOCC3)n2)cc1,0%,-11%,5%,-4%,-4%,-4%
c1csc(CNc2ncnc3nc[nH]c23)c1,2%,?,2%,2%,-24%,9%
O=C(CSc1nccn1Cc1ccc2c(c1)OCO2)Nc1ccccc1F,.,.,6%,.,.,.
N#CC(c1ccc(Cl)cc1)c1ccc2c(C(F)(F)F)cc(C(F)(F)F)nc2n1 (centres undefined),?,2.6µM*,-16%,?,-17%,.
S=C(NCc1ccc2c(c1)OCO2)Nc1ccc(-c2nc3ccccc3[nH]2)cc1,?,5.2µM*,-4%,-8%,-39%,12µM*
CCCCn1c(N)c(N(CCOC)C(=O)C2CCN(S(=O)(=O)c3ccccc3)CC2)c(=O)[nH]c1=O,19%,10%,-6%,-8%,-2%,11%
CCOC(=O)c1ccc(Nc2nc(N)c3cc(OC)c(OC)cc3n2)cc1,?,-4%,-6%,-6%,-6%,1µM*
FC(F)(F)c1cccc(NC(=S)N2CCN(c3cccc(C(F)(F)F)c3)CC2)c1,-20%,5.9µM*,0%,6%,-25%,-4%
